Laboratory results published in PubChem BioAssay (NCATS).
“And” between values parts separate entries of the source, which are not always exact repeats. Equal entries are not always repeated. Inconclusive results are not listed. The source made the active and inactive calls. Unless noted, calls come from the whole dose curve; as a rule, active = well fitted curve in the direction sought with a large enough effect; inconclusive = small, poorly fitted or top-dose-only effect, or another doubt; inactive = no such curve, though single readings can be large; an effect the other way counts as inactive or inconclusive.

What was measured:
[1] = molecular target: Cytochrome P450 3A4 (Homo sapiens) (UniProt P08684); assay: qHTS Assay for Inhibitors and Substrates of Cytochrome P450 3A4 (AID 884); note: series mostly up to about 57 µM; % is set by controls: 0 for no effect and ±100 for the full control effect; nearly all actives have a fitted effect of over 50% in size
Chain of Cytochrome P450 3A4 (Homo sapiens) (P08684 whole entry, looked up): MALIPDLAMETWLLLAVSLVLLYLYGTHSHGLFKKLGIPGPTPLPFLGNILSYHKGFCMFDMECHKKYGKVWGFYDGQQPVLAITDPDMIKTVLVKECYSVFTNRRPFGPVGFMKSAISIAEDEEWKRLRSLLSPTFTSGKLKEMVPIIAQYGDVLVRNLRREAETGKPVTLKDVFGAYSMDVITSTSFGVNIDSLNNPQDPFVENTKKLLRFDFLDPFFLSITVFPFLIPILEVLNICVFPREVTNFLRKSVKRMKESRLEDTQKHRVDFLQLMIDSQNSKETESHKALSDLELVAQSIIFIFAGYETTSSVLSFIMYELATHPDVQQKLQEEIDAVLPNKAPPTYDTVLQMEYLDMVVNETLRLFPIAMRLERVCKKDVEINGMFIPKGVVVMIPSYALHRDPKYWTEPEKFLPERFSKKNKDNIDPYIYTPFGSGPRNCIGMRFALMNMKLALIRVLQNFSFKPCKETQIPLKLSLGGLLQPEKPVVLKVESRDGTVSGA
Summary of the method: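 20 nM human CYP3A4 with 25 uM Luciferin-PPXE (at KM) in 200 mM KPO4, preincubated 10 min with compound; NADPH regeneration started a 60 min RT reaction. Luciferin detected by luminescence, normalized to 57 uM ketoconazole as full inhibition.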

[2] = MultiTox-Fluor Cytotoxicity Assay - LYMP1-001 - Live Cells (AID 947);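 note: 0% = DMSO only and full inhibition = tetraoctylammonium bromide control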
[3] = Cell Viability - LYMP2-009 (AID 968);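 note: series mostly up to about 92 µM; 0% = DMSO alone and the full-kill end = tetraoctylammonium bromide at 92 µM; nearly all actives have a fitted effect of over 55% in size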
[4] = Cell Viability - LYMP2-012 (AID 982);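 note: cellular ATP by luciferase luminescence where a drop means cytotoxicity; cells exposed to compound for one day before reading; 0% = DMSO only and full loss = 92 µM tetraoctylammonium bromide; nearly all actives have a fitted effect of over 55% in size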
[5] = molecular target: Estrogen receptor (Homo sapiens) (UniProt P03372); assay: qHTS assay for small molecule antagonists of estrogen receptor alpha signaling (AID 588513; active = well fitted curve in the direction sought with a large enough effect in the signal ratio, with a control signal flat, not every such curve was filed as active; the % refers to the signal ratio; note: % is set by controls: 0 for no effect and ±100 for the full control effect)
Chain of Estrogen receptor (Homo sapiens) (P03372 whole entry, looked up): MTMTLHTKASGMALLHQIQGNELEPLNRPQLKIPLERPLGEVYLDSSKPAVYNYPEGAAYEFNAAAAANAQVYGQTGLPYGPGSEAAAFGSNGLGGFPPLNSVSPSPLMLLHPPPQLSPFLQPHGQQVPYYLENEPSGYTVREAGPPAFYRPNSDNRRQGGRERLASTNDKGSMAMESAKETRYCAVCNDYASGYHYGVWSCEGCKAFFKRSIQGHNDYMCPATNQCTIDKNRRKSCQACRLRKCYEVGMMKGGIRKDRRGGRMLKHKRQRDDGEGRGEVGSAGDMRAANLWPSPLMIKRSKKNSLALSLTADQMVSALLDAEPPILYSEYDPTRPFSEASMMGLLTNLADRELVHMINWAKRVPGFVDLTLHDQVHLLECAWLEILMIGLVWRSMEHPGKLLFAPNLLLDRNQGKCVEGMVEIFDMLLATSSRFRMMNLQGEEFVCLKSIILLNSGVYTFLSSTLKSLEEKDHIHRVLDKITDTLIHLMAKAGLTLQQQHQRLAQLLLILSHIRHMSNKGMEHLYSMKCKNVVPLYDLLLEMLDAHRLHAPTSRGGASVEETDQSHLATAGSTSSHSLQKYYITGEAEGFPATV
Summary of the method: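 Fluorescence from CCF4 substrate after 2 h at room temperature gave reporter activity; cells had been exposed to compound and 0.5nM 17-beta-estradiol for 18 h at 37 C. Hill-equation fitting yielded IC50 and maximal response.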

[6] = molecular target: Estrogen receptor (Homo sapiens) (UniProt P03372); assay: qHTS assay for small molecule agonists of estrogen receptor alpha signaling (AID 588514; calls by dose curve; note: nearly all actives have a fitted effect of over 70% in size; note: potency is the fitted concentration of half-maximal effect;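 for activation: 0% = vehicle only and 100% = reference agonist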)
Summary of the method: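 ER-alpha-UAS-bla GripTite HEK293 cells, 5000/well in 2% charcoal/dextran-stripped FBS medium, treated with compound titrations 18 h at 37 C. CCF4 beta-lactamase read by fluorescence after 2 h RT; normalised to 20 nM 17-beta-estradiol (100%) and DMSO (0%), Hill fit for EC50 and efficacy.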

[7] = molecular target: Bile acid receptor (Homo sapiens) (UniProt Q96RI1); assay: qHTS assay for small molecule agonists of farnesoid X receptor signaling (AID 588527; calls by dose curve;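 note: series mostly up to about 77 µM; 0% = vehicle basal and 100% = reference agonist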); settings: HEK293T FXR-UAS-bla, beta-lactamase ratio, 16 h; stronger effect = higher value
Chain of Bile acid receptor (Homo sapiens) (Q96RI1 whole entry, looked up): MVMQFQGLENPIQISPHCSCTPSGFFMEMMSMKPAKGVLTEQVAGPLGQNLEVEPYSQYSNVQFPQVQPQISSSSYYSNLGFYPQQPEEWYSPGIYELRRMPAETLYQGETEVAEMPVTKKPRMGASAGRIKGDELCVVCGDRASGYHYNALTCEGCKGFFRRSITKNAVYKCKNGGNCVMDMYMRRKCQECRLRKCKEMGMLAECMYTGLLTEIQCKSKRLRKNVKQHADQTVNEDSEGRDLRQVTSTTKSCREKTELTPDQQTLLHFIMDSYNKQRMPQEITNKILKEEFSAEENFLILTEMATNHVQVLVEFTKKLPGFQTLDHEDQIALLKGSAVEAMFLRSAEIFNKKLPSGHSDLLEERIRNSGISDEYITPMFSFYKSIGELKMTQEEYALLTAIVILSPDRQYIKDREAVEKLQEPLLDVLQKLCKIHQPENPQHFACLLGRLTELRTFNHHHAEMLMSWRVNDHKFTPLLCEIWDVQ
Summary of the method: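 FXR-UAS-bla HEK293T cells (10% dialyzed FBS) preincubated 5-7 h at 37 C, then compounds at up to 92 uM for 16 h at 37 C. CCF4 beta-lactamase read-out after 2 h RT. Normalized to chenodeoxycholic acid (100 uM) and DMSO; Hill fit gave EC50 and efficacy.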

[8] = molecular target: Glucocorticoid receptor (Homo sapiens) (UniProt P04150); assay: qHTS assay for small molecule agonists of glucocorticoid receptor signaling (AID 588532; active = well fitted curve in the direction sought with a large enough effect in the signal ratio, with a control signal flat; the % refers to the signal ratio;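 note: 100% = dexamethasone at 0.1 µM and 0% = DMSO only wells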); settings: HeLa MMTV-bla, beta-lactamase ratio, agonist, 18 h; stronger effect = higher value; percent of dexamethasone control, DMSO zero
Chain of Glucocorticoid receptor (Homo sapiens) (P04150 whole entry, looked up): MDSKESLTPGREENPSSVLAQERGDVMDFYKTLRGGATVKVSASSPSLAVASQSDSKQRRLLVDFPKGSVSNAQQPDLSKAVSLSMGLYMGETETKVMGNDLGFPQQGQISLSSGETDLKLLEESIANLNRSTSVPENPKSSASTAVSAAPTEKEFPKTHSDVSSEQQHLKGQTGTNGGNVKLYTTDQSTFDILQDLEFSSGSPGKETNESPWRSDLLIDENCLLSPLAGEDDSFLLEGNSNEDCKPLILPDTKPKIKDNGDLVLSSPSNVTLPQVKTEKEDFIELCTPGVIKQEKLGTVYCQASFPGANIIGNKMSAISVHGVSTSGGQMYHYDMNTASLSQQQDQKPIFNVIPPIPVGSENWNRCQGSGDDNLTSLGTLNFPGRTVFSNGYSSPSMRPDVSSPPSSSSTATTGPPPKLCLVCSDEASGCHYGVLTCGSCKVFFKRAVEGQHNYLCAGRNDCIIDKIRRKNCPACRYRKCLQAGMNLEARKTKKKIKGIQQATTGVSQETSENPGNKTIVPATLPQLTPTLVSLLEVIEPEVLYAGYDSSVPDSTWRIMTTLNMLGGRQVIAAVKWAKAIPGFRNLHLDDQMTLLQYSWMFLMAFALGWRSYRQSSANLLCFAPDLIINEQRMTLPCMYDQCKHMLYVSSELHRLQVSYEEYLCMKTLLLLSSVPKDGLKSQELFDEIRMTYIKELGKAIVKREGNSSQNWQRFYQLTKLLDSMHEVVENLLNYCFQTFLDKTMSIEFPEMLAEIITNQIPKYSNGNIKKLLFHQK
Summary of the method: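 HeLa GRE-bla reporter cells; 18 h compound exposure at 37 C; 2 h CCF4 loading at room temperature; fluorescence at 460 and 530 nm; EC50 by Hill equation.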

[9] = molecular target: Glucocorticoid receptor (Homo sapiens) (UniProt P04150); assay: qHTS assay for small molecule antagonists of glucocorticoid receptor signaling (AID 588533; active = well fitted inhibition curve with a large enough effect in the signal ratio, with a control signal flat, not every such curve was filed as active; the % refers to the signal ratio; note: % is set by controls: 0 for no effect and ±100 for the full control effect)
Summary of the method: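 Antagonist-mode qHTS: compound titrations added to GRE-bla HeLa cells, then dexamethasone 2 nM final; 18 h, 37 C. CCF4 FRET fluorescence normalized to dexamethasone and DMSO; IC50 from Hill fit.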

[10] = molecular target: Peroxisome proliferator-activated receptor gamma (Homo sapiens) (UniProt P37231); assay: qHTS assay for small molecule agonists of peroxisome proliferator-activated receptor gamma signaling (AID 588536; active = well fitted curve in the direction sought with a large enough effect in the signal ratio, with a control signal flat, not every such curve was filed as active; the % refers to the signal ratio;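 note: 0% = DMSO basal wells and 100% = rosiglitazone at 2 µM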)
Chain of Peroxisome proliferator-activated receptor gamma (Homo sapiens) (P37231 whole entry, looked up): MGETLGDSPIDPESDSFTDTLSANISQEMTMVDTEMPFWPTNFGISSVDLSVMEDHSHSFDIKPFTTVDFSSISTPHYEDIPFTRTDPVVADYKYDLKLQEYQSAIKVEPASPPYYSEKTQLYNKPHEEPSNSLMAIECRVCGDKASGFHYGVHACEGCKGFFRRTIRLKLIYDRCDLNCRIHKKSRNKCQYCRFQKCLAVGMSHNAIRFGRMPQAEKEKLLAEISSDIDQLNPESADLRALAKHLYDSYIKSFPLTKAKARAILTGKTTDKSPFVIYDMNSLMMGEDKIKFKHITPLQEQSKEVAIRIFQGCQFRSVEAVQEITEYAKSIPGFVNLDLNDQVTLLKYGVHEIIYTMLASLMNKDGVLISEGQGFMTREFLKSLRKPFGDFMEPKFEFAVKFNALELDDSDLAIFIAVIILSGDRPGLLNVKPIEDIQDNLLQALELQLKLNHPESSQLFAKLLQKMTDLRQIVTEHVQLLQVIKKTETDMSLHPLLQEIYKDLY
Summary of the method: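 GeneBLAzer PPAR-gamma-UAS-bla HEK293 cells in 1% charcoal/dextran-treated FBS medium were treated 16 h at 37 C with compounds. Beta-lactamase activity was read by CCF4 ratio (460/530 nm). Response was normalized to 2 uM rosiglitazone (100%) and DMSO, then Hill-fitted for EC50 and efficacy.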

[11] = molecular target: Vitamin D3 receptor (Homo sapiens) (UniProt P11473); assay: qHTS assay for small molecule antagonists of vitamin D receptor signaling (AID 588541; calls by dose curve;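 note: receptor activated by calcitriol during compound treatment; series mostly up to about 77 µM; % is set by controls: 0 for no effect and ±100 for the full control effect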)
Chain of Vitamin D3 receptor (Homo sapiens) (P11473 whole entry, looked up): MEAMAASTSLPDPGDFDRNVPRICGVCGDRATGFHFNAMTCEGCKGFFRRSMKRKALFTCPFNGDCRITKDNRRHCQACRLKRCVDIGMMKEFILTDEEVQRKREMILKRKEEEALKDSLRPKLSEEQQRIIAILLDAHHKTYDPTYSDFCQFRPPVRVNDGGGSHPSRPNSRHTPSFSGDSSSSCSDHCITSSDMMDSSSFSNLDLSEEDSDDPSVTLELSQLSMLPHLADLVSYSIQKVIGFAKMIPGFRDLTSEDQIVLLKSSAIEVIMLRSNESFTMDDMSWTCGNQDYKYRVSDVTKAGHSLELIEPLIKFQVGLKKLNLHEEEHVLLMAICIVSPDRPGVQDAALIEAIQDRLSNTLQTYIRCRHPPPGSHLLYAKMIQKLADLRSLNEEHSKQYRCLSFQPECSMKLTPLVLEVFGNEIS
Summary of the method: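 VDR-UAS-bla HEK293T cells in 2% charcoal-stripped FBS were stimulated with 1-alpha,25-dihydroxyvitamin D3 (3 nM final) plus compound for 16 h at 37 C. The beta-lactamase CCF4 readout was normalized to 50 nM agonist and DMSO, and Hill fits gave IC50.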

[12] = molecular target: Vitamin D3 receptor (Homo sapiens) (UniProt P11473); assay: qHTS assay for small molecule agonists of vitamin D receptor signaling (AID 588543; calls by dose curve;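 note: 0% = DMSO basal and 100% = reference agonist control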)
Summary of the method: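 Reporter cells (HEK293T, VDR-UAS-bla) were seeded in medium with 2% charcoal-stripped serum and incubated 5 h, then compounds in concentration series were added for 16 h at 37 °C. Stimulation was scaled between DMSO basal and 50 nM 1α,25-dihydroxyvitamin D3.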

[13] = qHTS assay for small molecule agonists of the antioxidant response element (ARE) signaling pathway (AID 651741; active = well fitted activation curve with a large enough effect in the signal ratio; the % refers to the signal ratio; note: potency is the fitted concentration of half-maximal effect; for activation: % of control where 0% means no effect)
Summary of the method: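 CellSensor ARE-bla HepG2 cells (2,000/well) carrying ARE-driven beta-lactamase, exposed 16 h at 37 C. LiveBLAzer B/G FRET substrate added for 2 h at room temperature; fluorescence intensity read.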

[14] = molecular target: Nuclear receptor ROR-gamma (Homo sapiens) (UniProt P51449); assay: qHTS assay for small molecule antagonists of the retinoid-related orphan receptor gamma (ROR-gamma) signaling pathway (AID 651802);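 note: luciferase reporter luminescence driven by ROR response element; series mostly up to about 92 µM; % is set by controls: 0 for no effect and ±100 for the full control effect; nearly all actives have a fitted effect of over 60% in size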
Chain of Nuclear receptor ROR-gamma (Homo sapiens) (P51449 whole entry, looked up): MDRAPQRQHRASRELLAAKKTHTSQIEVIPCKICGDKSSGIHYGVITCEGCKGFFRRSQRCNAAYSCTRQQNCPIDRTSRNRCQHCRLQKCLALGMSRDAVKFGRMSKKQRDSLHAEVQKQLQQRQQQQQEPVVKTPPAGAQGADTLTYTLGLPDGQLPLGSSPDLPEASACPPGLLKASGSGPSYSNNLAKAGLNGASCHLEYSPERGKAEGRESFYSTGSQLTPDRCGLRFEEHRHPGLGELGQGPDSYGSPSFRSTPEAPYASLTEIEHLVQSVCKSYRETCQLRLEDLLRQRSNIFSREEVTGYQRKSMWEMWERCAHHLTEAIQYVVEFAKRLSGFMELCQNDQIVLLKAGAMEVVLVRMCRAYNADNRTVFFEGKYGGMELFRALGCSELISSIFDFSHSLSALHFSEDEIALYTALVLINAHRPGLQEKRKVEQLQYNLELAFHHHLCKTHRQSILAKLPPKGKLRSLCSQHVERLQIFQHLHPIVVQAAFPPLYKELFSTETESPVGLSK
Summary of the method: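 CHO cells with TET-inducible ROR-gamma and RORE-luciferase reporter, dosed then doxycycline-induced. After 16 h at 37C, One-Glo luminescence read; decreased signal indicates antagonism.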

[15] = qHTS assay for small molecule antagonists of the retinoid-related orphan receptor gamma (ROR-gamma) signaling pathway - cell viability counter screen (AID 720652; active = well fitted curve in the direction sought with a large enough effect in the repeat runs; an effect the other way counts as inactive or inconclusive;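 note: series mostly up to about 92 µM; compound exposure lasted 16 hr before ATP read; % is set by controls: 0 for no effect and ±100 for the full control effect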)
Summary of the method: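 CHO cells carrying TET-inducible ROR and RORE-luciferase reporter, plated 5 hr, then dosed with compound plus doxycycline. After 16 hr at 37 C, viability read as intracellular ATP by CellTiter-Glo luminescence.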

[16] = molecular target: Nuclear receptor subfamily 1 group I member 2 (Rattus norvegicus) (UniProt Q9R1A7); assay: qHTS assay for small molecule activators of the rat pregnane X receptor (rPXR) signaling pathway (AID 651751; call rule not given here; note: 0% is about no effect); settings: rPXR reporter cells, luciferase (One-Glo), 24 h
Chain of Nuclear receptor subfamily 1 group I member 2 (Rattus norvegicus) (Q9R1A7 whole entry, looked up): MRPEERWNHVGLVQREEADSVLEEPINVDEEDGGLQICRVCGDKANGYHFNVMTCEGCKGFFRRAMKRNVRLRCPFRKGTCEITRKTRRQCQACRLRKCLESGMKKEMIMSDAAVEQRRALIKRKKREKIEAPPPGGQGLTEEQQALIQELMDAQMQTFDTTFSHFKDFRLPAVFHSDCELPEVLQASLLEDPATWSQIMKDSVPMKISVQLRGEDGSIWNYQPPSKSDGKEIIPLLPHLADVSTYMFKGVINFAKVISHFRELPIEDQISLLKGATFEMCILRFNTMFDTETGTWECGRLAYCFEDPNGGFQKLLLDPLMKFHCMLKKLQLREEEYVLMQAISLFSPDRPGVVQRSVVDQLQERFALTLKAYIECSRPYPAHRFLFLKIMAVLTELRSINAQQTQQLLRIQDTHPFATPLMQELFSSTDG

[17] = qHTS assay for small molecule activators of the human pregnane X receptor (PXR) signaling pathway (AID 720659; call rule not given here; note: 0% is about no effect)
[18] = Cell Viability - LYMP2-004 (AID 966);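 note: plate controls were DMSO only for no effect and tetraoctylammonium bromide control for full effect; nearly all actives have a fitted effect of over 65% in size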
Summary of the method: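 Lymphoblastoid LYMP2-004 cells, 2500 per well, were preincubated for 5 hr and then treated with compound for 24 h at 37 C in complete medium. Viability was read as cellular ATP by CellTiter-Glo luminescence, and AC50 values were taken from Hill fits to concentration-response data.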

[19] = qHTS assay for small molecule activators of the p53 signaling pathway (AID 651743; active = well fitted activation curve with a large enough effect in the signal ratio, not every such curve was filed as active; the % refers to the signal ratio; note: series mostly up to about 92 µM; % of control where 0% means no effect); settings: HCT-116 p53RE-bla, beta-lactamase FRET ratio, 16 h; activation: stronger effect = higher value
Summary of the method: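 p53RE-bla HCT-116 cells carrying a beta-lactamase reporter under p53 response elements were exposed to compounds for 16 hours at 37 C. Reporter activity read as fluorescence after 2 hours at room temperature with LiveBLAzer B/G FRET substrate.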

[20] = qHTS assay for small molecule activators of the nuclear factor-kappa B (NF-kB) signaling pathway (AID 651749; active = well fitted activation curve with a large enough effect in the signal ratio; the % refers to the signal ratio; note: series mostly up to about 77 µM; % of control where 0% means no effect); settings: NF-kB-bla ME-180 cells, beta-lactamase FRET ratio, 16 h; activation: stronger effect = higher value
Summary of the method: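 NF-kB-bla ME-180 cells carrying a beta-lactamase reporter under an NF-kB response element, 2,000 cells/well, exposed to compound for 16 hr at 37C; FRET-based beta-lactamase fluorescence read-out of pathway activation.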

C[N+](C)(C)Cc1ccccc1
inactive: Potency [1] | Potency [2] | Potency [3] | Potency [4] | Potency [5] | Potency [6] | activation [7] -0.315% and 0.14% | activation [8] -1.14% | Potency [9] | outcome [10] | outcome [11] | outcome [12] | Potency [13] | Potency [14] | Potency [15] | max response [16] -3.63% and -0.669% | outcome [17]

c1nc[nH]n1
inactive: Potency [2] | Potency [18] | Potency [3] | Potency [4] | Potency [5] | Potency [6] | activation [7] 0.583% | activation [8] 11.9% | Potency [9] | outcome [10] | outcome [11] | outcome [12] | activation [19] -1.22% | activation [20] 0.14% | Potency [14] | Potency [15] | max response [16] 0.756% | outcome [17]

Nc1ccccc1Cl
inactive: Potency [2] | Potency [18] | Potency [3] | Potency [4] | Potency [5] | Potency [6] | activation [7] -1.66% | activation [8] -0.0832% | Potency [9] | outcome [10] | outcome [11] | outcome [12] | Potency [13] | activation [19] -1.73% | activation [20] 0.524% | Potency [14] | max response [16] 9.37% | outcome [17]

C1CCC2CCCCC2C1 (configuration not stated)
inactive: Potency [1] | Potency [2] | Potency [18] | Potency [3] | Potency [4] | Potency [5] | Potency [6] | activation [7] -3.01% | activation [8] 11.1% | Potency [9] | outcome [10] | outcome [11] | outcome [12] | activation [19] -0.562% | Potency [14] | Potency [15] | max response [16] 1.72% | outcome [17]

CCN(CC)c1ccccc1
inactive: Potency [1] | Potency [2] | Potency [18] | Potency [3] | Potency [4] | Potency [5] | Potency [6] | activation [7] -2.77% | activation [8] -4.16% | Potency [9] | outcome [10] | outcome [11] | outcome [12] | Potency [13] | activation [19] 0.724% | activation [20] -0.976% | Potency [14] | Potency [15] | max response [16] -0.145% | outcome [17]

CC(O)CCl (configuration not stated)
active: Potency [13] 54.5 µM
inactive: Potency [1] | Potency [2] | Potency [18] | Potency [3] | Potency [4] | Potency [5] | Potency [6] | activation [7] -2.4% and 3.49% | activation [8] -3.59% and -2.54% | Potency [9] | outcome [10] | outcome [11] | outcome [12] | activation [20] 1% and -0.134% | Potency [14] | Potency [15] | max response [16] 4.48% and -2.85% | outcome [17]

CN=C=S
inactive: Potency [1] | Potency [2] | Potency [18] | Potency [3] | Potency [4] | Potency [5] | activation [7] 2.73% and -2.27% | outcome [10] | outcome [11] | outcome [12] | Potency [13] | activation [19] -0.537% and -2.4% | activation [20] 0.411% and -0.263% | Potency [14] | max response [16] 1.38% and 4.99% | outcome [17]
active: Potency [6] 20 µM

NC(=S)Nc1ccccc1
inactive: Potency [1] | Potency [2] | Potency [18] | Potency [3] | Potency [4] | Potency [5] | Potency [6] | activation [7] -3.05% and -3.49% | activation [8] 11.7% | Potency [9] | outcome [10] | outcome [11] | outcome [12] | Potency [13] | activation [20] -0.0044% and -1.03% and -0.459% | Potency [14] | Potency [15]

Brc1ccccc1
inactive: Potency [1] | Potency [18] | Potency [3] | Potency [4] | Potency [5] | Potency [6] | activation [8] -10.5% and -5.75% | Potency [9] | outcome [10] | outcome [11] | outcome [12] | activation [19] -1.82% and -1.95% | activation [20] 1.07% and -1.27% | Potency [14] | Potency [15] | max response [16] 0.981% and 1.34% | outcome [17]

ClCBr
inactive: Potency [1] | Potency [2] | Potency [18] | Potency [5] | Potency [6] | activation [7] -2.9% | activation [8] -4.32% | Potency [9] | outcome [10] | outcome [11] | outcome [12] | Potency [14] | Potency [15] | max response [16] 0.745% | outcome [17]

[O-][Br+2]([O-])O
inactive: Potency [1] | Potency [18] | Potency [3] | Potency [4] | Potency [5] | Potency [6] | activation [8] 11.8% and -3.56% | Potency [9] | outcome [10] | outcome [11] | outcome [12] | Potency [13] | activation [19] -0.499% and 0.319% | activation [20] 0.211% and 0.528% | Potency [14] | Potency [15]
